Values joined by “and” are separate entries in the source; they are usually repeats but may differ in a detail not shown here. Identical values can stand only once. Inconclusive results are not listed. A call without a number means that no potency is given here. Active and inactive are the calls of the source. Calls come from the whole dose curve; tested in HEK293 reporter line.
Assay: qHTS for Inhibitors of the Functional Ribonucleoprotein Complex (vRNP) of Lassa (LASV) Arenavirus: Viability assay - alamar blue signal for LASV Primary Screen (AID 1347083); note: nearly all actives have a fitted effect of over 80% in size
Conditions: cell viability, alamar blue fluorescence (LASV minigenome counter-screen); series mostly up to 57.5 µM
Potency is the fitted concentration of half-maximal effect.

Structure (SMILES)	Potency
NC1(c2ccc(-c3nc4ccn5c(=O)[nH]nc5c4cc3-c3ccccc3)cc2)CCC1	2.73 µM (active) and 5.62 µM (active)
CC(C)(C)C(=O)NCCCC(=O)O	inactive
O=C(O)c1ccccc1Nc1cc(Cl)ccc1C(=O)O	inactive
Cc1c(C(=O)NN2CCCCC2)nn(-c2ccc(Cl)cc2Cl)c1-c1ccc(Cl)cc1	inactive
C[C@H]1COc2c(C3(N)CC3)c(F)cc3c(=O)c(C(=O)O)cn1c23	inactive
C#C[C@]1(O)CC[C@H]2[C@@H]3[C@H](C)CC4=C(CCC(=O)C4)[C@H]3CC[C@@]21C	inactive
NC(=O)Cc1cccc(C(=O)c2ccccc2)c1N	inactive
CC(=O)OC/C=C(C)/C=C/C=C(C)/C=C/C1=C(C)CCCC1(C)C	inactive
COC(=O)C1=C(C)NC(C)=C(C(=O)OC(C)(C)CN(C)CCC(c2ccccc2)c2ccccc2)C1c1cccc([N+](=O)[O-])c1 (centres undefined)	inactive
CCCCc1ccc2nc(NC(=O)OC)[nH]c2c1	68.5 nM (active)
Oc1c(Cl)cc(Cl)cc1Sc1cc(Cl)cc(Cl)c1O	inactive
Nc1ccc2c(c1)CN1C(=O)c3ccccc3C1=N2	inactive
CCOc1ccc(Cc2nccc3cc(OCC)c(OCC)cc23)cc1OCC	inactive
c1ccc(-c2ccc(C(c3ccccc3)n3ccnc3)cc2)cc1 (centres undefined)	inactive
COCCOC(=O)C1=C(C)NC(C)=C(C(=O)OC/C=C/c2ccccc2)C1c1cccc([N+](=O)[O-])c1 (centres undefined)	inactive
COc1ccc(/C=C/C(=O)c2ccc(OC)cc2OC)cc1	inactive
CC(=O)Oc1ccc(C2(c3ccc(OC(C)=O)cc3)C(=O)Nc3ccccc32)cc1	inactive
CC(=C(CCOC(=O)C(C)C)SSC(CCOC(=O)C(C)C)=C(C)N(C=O)Cc1cnc(C)nc1N)N(C=O)Cc1cnc(C)nc1N	inactive
Nc1nc2ccccc2n1Cc1ccc(F)cc1	inactive
C[C@H]1[C@H]2CC[C@H]3[C@@H]4CC=C5C[C@@H](N(C)C)CC[C@]5(C)[C@H]4CC[C@]23CN1C	inactive
CCOC(=O)C1=C(C)NC(C)=C(C(=O)OCC)C1c1ccccc1/C=C/C(=O)OC(C)(C)C	inactive
C=CCNc1nc(NCC=C)nc(N2CCN(C(c3ccc(F)cc3)c3ccc(F)cc3)CC2)n1	inactive
CCCCOc1cc(C(=O)NCCN(CC)CC)c2ccccc2n1	inactive
Cc1nc2n(c(=O)c1CCN1CCC(C(=O)c3ccc(F)cc3)CC1)CCS2	inactive
CCNC(=O)N1CCN(CCCC(c2ccc(F)cc2)c2ccc(F)cc2)CC1	inactive
O=C(Nc1ncc([N+](=O)[O-])s1)c1cccs1	inactive
CN(C)CCn1nnnc1SCC1=C(C(=O)O)N2C(=O)[C@@H](NC(=O)Cc3csc(N)n3)[C@H]2SC1	inactive
COC(=O)Nc1nc2ccc(Sc3ccccc3)cc2[nH]1	5440 nM (active)
C[C@@H](C1=C(CCN(C)C)Cc2ccccc21)c1ccccn1	inactive

— PubChem BioAssay (NCATS)
